Reference: the OligoGym collection

biological target: AGPAT6; experiment: pooled miR-30 sensor sort-seq; sequence = guide strand; conditions: shRNA

| Sequence | sensor-assay potency score (higher = more potent) |
| --- | --- |
| TACTACTACCACTTCGACGAAT | -0.506 |
| AAGATGATCACATCGATCGGTG | -0.372 |
| TTGATCTCTTCTTCTAGTGAAG | -1.1 |
| TTGAACATCATCACCGATGTAT | 0.749 |
| TTCATCTGCCTCTCTAGTCATG | -1.09 |
| TAAGTGAACATGTTTACTCATG | -1.14 |
| TTCTAGTGAAGTGGGATCCTTT | -0.0261 |
| ATACTTGATAGCAACAGGGTAA | -0.725 |
| TCTCTTTGATCTCTTCTTCTAG | -0.219 |
| TTTTTGAACATCATCACCGATG | -0.209 |
| TCTTCTTCTAGTGAAGTGGGAT | -0.236 |
| TATTGATGCAGGTTCCTTCTGG | -0.00526 |
